In PubChem BioAssay (NCATS):
Inconclusive results are not listed. Where a call stands in place of a potency, no number is given. Calls of active or inactive are those of the source. Calls come from the whole dose curve; as a rule, active = well fitted inhibition curve with a large enough effect; inconclusive = small, poorly fitted or top-dose-only effect; inactive = flat fitted curve, though single readings scatter.

Legend:
Experiment in all cases: qHTS profiling for inhibitors of Plasmodium falciparum proliferation (AID 504749); note: nearly all actives have a fitted effect of over 60% in size
Details in all cases: P. falciparum in erythrocytes, SYBR Green DNA, 72 h; series mostly up to 28.7 µM
CP260 = tested on: CP260
Procedure, shortened: (§1)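 In a 72 h erythrocytic culture (37 C, humidified, 5% CO2) at 2.5% hematocrit and 0.3% starting parasitemia, compounds were tested; SYBR Green I in detergent lysis buffer stained parasite DNA overnight.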

CP262 = tested on: CP262
Procedure, shortened: as §1

CP265 = tested on: CP265
Procedure, shortened: as §1

CP266 = tested on: CP266
Procedure, shortened: as §1

CP268 = tested on: CP268
Procedure, shortened: as §1

CP269 = tested on: CP269
Procedure, shortened: as §1

CP286 = tested on: CP286
Procedure, shortened: as §1

CP291 = tested on: CP291
Procedure, shortened: as §1

CP297 = tested on: CP297
Procedure, shortened: as §1

CP305 = tested on: CP305
Procedure, shortened: as §1
Potency is the fitted concentration of half-maximal effect.

SMILES | Potency (CP260) | Potency (CP262) | Potency (CP265) | Potency (CP266) | Potency (CP268) | Potency (CP269) | Potency (CP286) | Potency (CP291) | Potency (CP297) | Potency (CP305)
COc1cc(C)nc(-n2nc(C)cc2OC)n1 | inactive | inactive | inactive | inactive | inactive | inactive | inactive | inactive | inactive | inactive
CCOC(=O)C(C#N)=C(c1ccccc1)c1ccccc1 | inactive | inactive | inactive | inactive | inactive | inactive | inactive | inactive | inactive | inactive
NCCNC(=O)c1ccc(Cl)cn1 | inactive | inactive | inactive | inactive | inactive | inactive | inactive | inactive | inactive | inactive
C[N+]1(CC2COC(c3ccccc3)(C3CCCCC3)O2)CCCCC1 (configuration not stated) | 4.47 µM (active) | 5.36 µM (active) | 10 µM (active) | 8.49 µM (active) | 7.57 µM (active) | 4.78 µM (active) | 5.01 µM (active) | 4.78 µM (active) | 6.01 µM (active) | 4.78 µM (active)
CC(=O)Nc1ccc(OCC(O)CNC(C)C)cc1 (configuration not stated) | inactive | inactive | inactive | inactive | inactive | inactive | inactive | inactive | inactive | inactive
Cn1c(=O)c2[nH]c(Br)nc2n(C)c1=O | inactive | inactive | inactive | inactive | inactive | inactive | inactive | inactive | inactive | inactive
CCCCNC(=O)NS(=O)(=O)c1ccc(N)cc1 | inactive | inactive | inactive | inactive | inactive | inactive | inactive | inactive | inactive | inactive
Nc1nc(-c2ccccc2)c(Br)c(=O)[nH]1 | inactive | inactive | inactive | inactive | inactive | inactive | inactive | inactive | inactive | inactive
NC(=S)N/N=C/c1cccnc1 | inactive | inactive | inactive | inactive | inactive | inactive | inactive | inactive | inactive | inactive
CCc1oc2ccccc2c1C(=O)c1cc(Br)c(O)c(Br)c1 | inactive | inactive | inactive | inactive | inactive | inactive | inactive | inactive | inactive | inactive
COc1cc(NS(=O)(=O)c2ccc(N)cc2)ncn1 | inactive | inactive | inactive | inactive | inactive | inactive | inactive | inactive | inactive | inactive
CC(C)Cc1ccc(CC(=O)O)cc1 | inactive | inactive | inactive | inactive | inactive | inactive | inactive | inactive | inactive | inactive
CCN(CC)CCNC(=O)COc1ccc(OC)cc1 | inactive | inactive | inactive | inactive | inactive | inactive | inactive | inactive | inactive | inactive
CC(C)Cn1cnc2c1c(=O)n(C)c(=O)n2C | inactive | inactive | inactive | inactive | inactive | inactive | inactive | inactive | inactive | inactive
CC[C@H](c1ccc(O)cc1)[C@@H](CC)c1ccc(O)cc1 | inactive | inactive | inactive | inactive | inactive | inactive | inactive | inactive | inactive | inactive
COc1cc(C(=O)NCc2ccc(OCCN(C)C)cc2)cc(OC)c1OC | inactive | inactive | inactive | inactive | inactive | inactive | inactive | inactive | inactive | inactive
CCCCCCCCCCCCSCCOCCO | inactive | inactive | inactive | inactive | inactive | inactive | inactive | inactive | inactive | inactive
COc1cc(N)c(Cl)cc1C(=O)NC1CCN(Cc2ccccc2)CC1 | inactive | inactive | inactive | inactive | inactive | inactive | inactive | inactive | inactive | inactive
CCOc1cc(OCC)c(C(=O)CCC(=O)O)cc1OCC | inactive | inactive | inactive | inactive | inactive | inactive | inactive | inactive | inactive | inactive
NS(=O)(=O)c1ccc(Cl)c(S(N)(=O)=O)c1 | inactive | inactive | inactive | inactive | inactive | inactive | inactive | inactive | inactive | inactive
Cc1cccc(C)c1NC(=O)CN1CCCCCC1 | inactive | inactive | inactive | inactive | inactive | inactive | inactive | inactive | inactive | inactive
CC1=C(C(=O)O)N2C(=O)[C@@H](NC(=O)[C@H](N)c3ccccc3)[C@H]2SC1 | inactive | inactive | inactive | inactive | inactive | inactive | inactive | inactive | inactive | inactive
CC(=O)Nc1ccc(CC(=O)O)cc1 | inactive | inactive | inactive | inactive | inactive | inactive | inactive | inactive | inactive | inactive

SMILES | Potency (CP260) | Potency (CP262) | Potency (CP265) | Potency (CP266) | Potency (CP268) | Potency (CP269) | Potency (CP286) | Potency (CP291) | Potency (CP297) | Potency (CP305)
CCCCC(CC)COC(=O)/C=C/c1ccc(OC)cc1 (configuration not stated) | inactive | inactive | inactive | inactive | inactive | inactive | inactive | inactive | inactive | inactive
CCC1Nc2cc(Cl)c(S(N)(=O)=O)cc2S(=O)(=O)N1 (configuration not stated) | inactive | inactive | inactive | inactive | inactive | inactive | inactive | inactive | inactive | inactive
CCCCc1cc2ccccc2c(OCCN(C)C)n1 | inactive | inactive | inactive | inactive | inactive | inactive | inactive | inactive | inactive | inactive
COc1ccc(-c2cc(C(F)F)nn2-c2ccc(S(N)(=O)=O)cc2)cc1F | inactive | inactive | inactive | inactive | inactive | inactive | inactive | inactive | inactive | inactive
COc1ccc2c(c1)c1c3n2CCN(C)C3=NCC1 | inactive | inactive | inactive | inactive | inactive | inactive | inactive | inactive | inactive | inactive
Cc1nc(-c2ccc(Cl)cc2)oc1COC(C)(C)C(=O)O | inactive | inactive | inactive | inactive | inactive | inactive | inactive | inactive | inactive | inactive
Nc1ccc(C(=O)NCC(=O)O)cc1 | inactive | inactive | inactive | inactive | inactive | inactive | inactive | inactive | inactive | inactive
C/C=C/c1ccc(O)c(OC)c1 | inactive | inactive | inactive | inactive | inactive | inactive | inactive | inactive | inactive | inactive
Cc1c[nH]c2ccccc12 | inactive | inactive | inactive | inactive | inactive | inactive | inactive | inactive | inactive | inactive
CCNC(=O)NCc1cccc(Cl)c1 | inactive | inactive | inactive | inactive | inactive | inactive | inactive | inactive | inactive | inactive
CCCCCCCCCCCCCCCC(=O)O | inactive | inactive | inactive | inactive | inactive | inactive | inactive | inactive | inactive | inactive
c1ccc(CC2=NCCN2)cc1 | inactive | inactive | inactive | inactive | inactive | inactive | inactive | inactive | inactive | inactive
Nc1nc(N)c(-c2ccccc2)s1 | inactive | inactive | inactive | inactive | inactive | inactive | inactive | inactive | inactive | inactive
NC(=O)n1c(O)c(C(=O)c2cccs2)c2cc(Cl)ccc21 | inactive | inactive | inactive | inactive | inactive | inactive | inactive | inactive | inactive | inactive
O=C(O)CCC(=O)Nc1ccc(S(=O)(=O)Nc2nccs2)cc1 | inactive | inactive | inactive | inactive | inactive | inactive | inactive | inactive | inactive | inactive
OC1C(O)C(O)C(O)C(O)C1O (configuration not stated) | inactive | inactive | inactive | inactive | inactive | inactive | inactive | inactive | inactive | inactive
C/C=C/C=N/NC(=O)c1ccncc1 | inactive | inactive | inactive | inactive | inactive | inactive | inactive | inactive | – | inactive
Cc1cc(C)cc(OCC2CNC(=O)O2)c1 (configuration not stated) | inactive | inactive | inactive | inactive | inactive | inactive | inactive | inactive | inactive | inactive
COc1ccccc1N1CCN(CCCCNC(=O)c2ccc(-c3ccc(C(C)=O)cc3)cc2)CC1 | inactive | inactive | inactive | inactive | inactive | inactive | – | inactive | inactive | inactive
NC(=O)c1ccccc1O | inactive | inactive | inactive | inactive | inactive | inactive | inactive | inactive | inactive | inactive
OC[C@H]1O[C@@H]2O[C@H]3[C@H](O)[C@@H](O)[C@@H](O[C@H]4[C@H](O)[C@@H](O)[C@@H](O[C@H]5[C@H](O)[C@@H](O)[C@@H](O[C@H]6[C@H](O)[C@@H](O)[C@@H](O[C@H]7[C@H](O)[C@@H](O)[C@@H](O[C@H]8[C@H](O)[C@@H](O)[C@@H](O[C@H]1[C@H](O)[C@H]2O)O[C@@H]8CO)O[C@@H]7CO)O[C@@H]6CO)O[C@@H]5CO)O[C@@H]4CO)O[C@@H]3CO | inactive | inactive | inactive | inactive | inactive | inactive | inactive | inactive | – | inactive
OCc1ccccn1 | inactive | inactive | inactive | inactive | inactive | inactive | inactive | inactive | inactive | inactive
c1ccc(-c2nc[nH]c2-c2ccccc2)cc1 | inactive | inactive | inactive | inactive | inactive | inactive | inactive | inactive | inactive | inactive
